Measured values reported in PubChem BioAssay (NCATS).
Records with an inconclusive call do not appear. Entries that show only a call come without a potency. The source made the active and inactive calls. Calls follow the shape of the dose curve; as a rule, active = well fitted inhibition curve with a large enough effect; inconclusive = small, poorly fitted or top-dose-only effect; inactive = no such curve, though single readings can be large or run the other way.

How the values were obtained:
[1] = system: Zika virus NS2B-NS3 protease (unlinked complex); assay: Primary screen GU Rhodamine qHTS for Zika virus inhibitors: Unlinked NS2B-NS3 protease assay (AID 1347159); conditions: Recombinant ZIKV NS2B-NS3 protease, Rhodamine110 substrate fluorescence; series mostly up to 107 µM; also: nearly all actives have a fitted effect of over 60% in size; also: potency is read from the fitted curve at half-maximal effect
Method in brief: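 Percent inhibition derives from the 15-min fluorescence change (ex 480, em 540 nm), normalized to no-enzyme and no-inhibitor wells. Reactions contained 25 nM NS2B-NS3 complex and 1.5 microM substrate in 10 mM Tris-HCl pH 8.0.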

[2] = system: Zika virus NS2B-NS3 protease (linked construct); assay: Primary screen NINDS Rhodamine qHTS for Zika virus inhibitors (AID 1347160); conditions: purified NS2B-NS3 protease, Rhodamine110 substrate fluorescence; series mostly up to 33.1 µM; also: nearly all actives have a fitted effect of over 55% in size
Method in brief: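 In 10 mM Tris-HCl pH 8.0 containing 0.01% Tween 20, linked NS2B-NS3 protease (25 nM final) is exposed to test compounds for 15 min. Cleavage of 1.5 microM Rhodamine110 substrate is tracked by fluorescence over 15 min.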

Row | SMILES | Potency [1] | Potency [2]
1 | COc1cc(/C=C/C(=O)O[C@H]2[C@H](O)[C@@H](CO)O[C@@]2(CO)O[C@H]2O[C@H](CO)[C@@H](O)[C@H](O)[C@H]2O)cc(OC)c1O | inactive | inactive
2 | CC(=O)/C=C/C1(O)C(C)(C)CC(O)CC1(C)O (stereo not given) | inactive | inactive
3 | CCC12CCCN3CCc4c(n(c5ccccc45)C(O)C1)C32 (stereo not given) | inactive | inactive
4 | C=C1CC23CC(=O)C4C(CO)(CO)CCCC4(C)C2CCC1C3 (stereo not given) | inactive | inactive
5 | CC12CC34CC(O)C5C(CO)(CO)CC(=O)CC5(C)C3CC1C2C4 (stereo not given) | inactive | inactive
6 | C/C=C1\[C@H](O[C@@H]2O[C@H](CO)[C@@H](O)[C@H](O)[C@H]2O)OC=C(C(=O)O)[C@H]1CC(=O)OCCc1ccc(O)cc1 | inactive | inactive
7 | NC(=O)c1ccc(F)c2c1C[C@@H](N(C1CCC1)C1CCC1)CO2 | inactive | inactive
8 | C[C@@H]1O[C@@H](O[C@H]2[C@@H]3C=CO[C@@H](O[C@@H]4O[C@H](CO)[C@@H](O)[C@H](O)[C@H]4O)[C@@H]3[C@@]3(CO)O[C@@H]23)[C@H](O)[C@H](OC(=O)/C=C/c2ccc(O)cc2)[C@H]1OC(=O)/C=C/c1ccc(O)cc1 | inactive | inactive
9 | C[C@@H]1O[C@@H](O[C@@H]2\C=C/C=C\C=C/C=C\C[C@H](C)OC(=O)/C=C\[C@H]3O[C@@H]3C[C@H](O)C[C@]3(O)C[C@@H](O)[C@@H](C(=O)O)[C@H](C2)O3)[C@H](O)[C@H](N)[C@@H]1O | inactive | inactive
10 | CC1CC(O)/C=C/C(O)/C=C\C(=O)O1 (stereo not given) | inactive | inactive
11 | CC1=C(C)C(=O)OC(C(C)C2C(O)CC3C4C5OC5C5(O)CC(OC6OC(CO)C(OC7OC(C)C(O)C(O)C7O)C(O)C6O)CC(O)C5(C)C4CCC32C)C1 (stereo not given) | inactive | inactive
12 | CNc1nc(Nc2cn(C(C)(C)C#N)nc2C)ncc1C(F)(F)F | inactive | inactive
13 | CC1CCC2(NC1)OC1C(O)C3C4CCC5CC(O[C@@H]6O[C@H](CO)[C@@H](O)[C@H](O)[C@H]6O[C@@H]6O[C@@H](C)[C@H](O)[C@@H](O)[C@H]6O)CCC5(C)C4CCC3(C)C1C2C (stereo not given in full) | inactive | inactive
14 | C=C1CC2C3(C)C=CC(=O)OC(C)(C)C3CC(OC(C)=O)C2(C)C2C(=O)OC(C)C(=O)C12C (stereo not given) | inactive | inactive
15 | CC(=O)c1ccc(O[C@@H]2OC[C@@H](O)[C@H](O)[C@H]2O[C@]2(CO)O[C@H](CO)[C@@H](O)[C@@H]2O)c(O)c1 | inactive | inactive
16 | CC(=O)OC12CC(C)C(O)C1/C=C(/COC1OC(CO)C(O)C(O)C1O)CCC1C(/C=C(\C)C2=O)C1(C)C (stereo not given) | inactive | inactive
17 | CC1=C2C[C@@]3(C)C(CCC[C@@H]3C)C(O)C2(O)OC1=O (stereo not given in full) | inactive | inactive
18 | CC(O)C1NC(=O)C2CCCN2C1=O (stereo not given) | inactive | inactive
19 | COc1cc(CO)ccc1O[C@@H]1O[C@H](CO)[C@@H](O)[C@H](O)[C@H]1O | inactive | inactive
20 | Cc1noc2c1-c1ccccc1C(c1ccc(Cl)cc1)=N[C@H]2CC(N)=O | inactive | inactive

Row | SMILES | Potency [1] | Potency [2]
21 | Cc1ccccc1N1CCN(S(=O)(=O)C[C@]23CC[C@H](C[C@@H]2NC(=O)[C@@H](N)CCS(C)(=O)=O)C3(C)C)CC1 | inactive | inactive
22 | CC(CC12CCCN1C(=O)C1CCCN1C2=O)OC(N)=O (stereo not given) | inactive | inactive
23 | CNC(C)C(=O)NC(C(=O)N1CCCC1C(=O)Nc1cccc2ncccc12)C(C)C (stereo not given) | inactive | inactive
24 | COC(=O)C1=CO[C@@H](O[C@@H]2O[C@H](CO)[C@@H](O)[C@H](O)[C@H]2O)[C@H]2[C@@H]1[C@H](O)C[C@]2(C)O | inactive | inactive
25 | CC/C=C/C(O)C(O)C1=C(C)C(=O)C2(O1)C(=O)NC(OC)(C(=O)c1ccccc1)C2O (stereo not given) | inactive | inactive
26 | COC(=O)C1=COC(O[C@@H]2O[C@H](CO)[C@@H](O)[C@H](O)[C@H]2O)[C@@H]2[C@@](C)(O)[C@@H](OC(=O)/C=C/c3ccccc3)C[C@]12O (stereo not given in full) | inactive | inactive
27 | O=C(C[C@@H]1C(C(=O)O)=CO[C@@H](O[C@@H]2O[C@H](CO)[C@@H](O)[C@H](O)[C@H]2O)/C1=C\CO)OCCc1ccc(O)cc1 | inactive | inactive
28 | CCC(C)C(N)C(=O)NCCN1CCOCC1 (stereo not given) | inactive | inactive
29 | C=CC(C)(O)CC/C=C(\C)C1CC=C(C)C(=O)O1 (stereo not given) | inactive | inactive
30 | C/C(=C\C(=O)C[C@@]12C(=O)O[C@]3(C)CC[C@H]1C[C@H]23)C(N)=O | inactive | inactive
31 | CSCC1OC(n2cnc3c(N)ncnc32)C(O)C1O (stereo not given) | inactive | inactive
32 | CC1(C)O[C@H]2CC(=O)OC[C@@]23C1=C(O)C(=O)[C@]1(C)C3CC[C@@]2(C)[C@H](c3ccoc3)OC(=O)[C@H]3O[C@]321 (stereo not given in full) | inactive | inactive
33 | CC1=C(C(=O)OC2OC(COC3OC(CO)C(O)C(O)C3O)C(O)C(O)C2O)C(C)(C)CCC1 (stereo not given) | inactive | inactive
34 | O=C(CCc1ccccc1)c1c(O)c([C@@H]2O[C@H](CO)[C@@H](O)[C@H](O)[C@H]2O)c(O)c([C@@H]2O[C@H](CO)[C@@H](O)[C@H](O)[C@H]2O)c1O | inactive | inactive
35 | CC1=CCC(O)C2(C)CCC3C(C)C(=O)OC3C12 (stereo not given) | inactive | inactive
36 | COc1cc(O)cc(O[C@@H]2O[C@H](CO)[C@@H](O[C@@H]3OC[C@](O)(CO)[C@H]3O)[C@H](O)[C@H]2O)c1OC | inactive | inactive
37 | C=C1CCC2[C@](C)(CCC[C@]2(C)C(=O)O)[C@H]1CC/C(C)=C/C(=O)OC (stereo not given in full) | 12.6 µM (active) | inactive
38 | CO[C@@H]1[C@]2(O)C(=O)N3/C=C\C(C)(C)c4[nH]c5ccccc5c4/C=C\3C(=O)N2[C@]23[C@H](CO)C(C)(C)N2c2ccccc2[C@]13O | inactive | inactive
39 | CC(=O)O[C@@H](C[C@@H]1C=C(C)C(=O)O1)[C@H](C)[C@H]1CCC2[C@@]3(C)CC[C@H](O[C@@H]4O[C@H](CO)[C@@H](O)[C@H](O)[C@H]4O[C@@H]4O[C@@H](C)[C@H](O)[C@@H](O)[C@H]4O)C(C)(C)C3CC[C@@]2(C)[C@@]12COC(=O)C2 (stereo not given in full) | inactive | inactive
40 | COc1ccc(CC(=O)NCc2ccccc2-c2ccccc2C(=O)NCCc2cccnc2)cc1 | inactive | inactive

Row | SMILES | Potency [1] | Potency [2]
41 | CCC(C)(C)C1CCc2c(sc(NC(=O)c3ccc(Br)cc3)c2C#N)C1 (stereo not given) | inactive | inactive
42 | COc1cc(CC2COC(c3ccc(OC4OC(CO)C(O)C(O)C4O)c(OC)c3)C2CO)ccc1O (stereo not given) | inactive | inactive
43 | COC(=O)C1(O)C(OC(C)=O)CCC2C3(CC(c4ccoc4)OC3=O)C(C)=CCC21C(=O)OC (stereo not given) | inactive | inactive
44 | CC1(C)CC[C@]2(C(=O)O)[C@H](O)C[C@]3(C)C(=CCC4[C@@]5(C)CC[C@H](O[C@@H]6OC[C@@H](O)[C@H](O)[C@H]6O)[C@@](C)(C(=O)O)C5CC[C@]43C)[C@@H]2C1 (stereo not given in full) | inactive | inactive
45 | CC(C)=C1C[C@@]2(C)C(=CC1=O)CC[C@@H](O)[C@@H]2C | inactive | inactive
46 | COc1ccc(N2CCN(CCCNC(=O)Cn3c(=O)c4cccn4c4c(C)ccnc43)CC2)cc1 | inactive | inactive
47 | C[C@]1(OC(=O)/C=C/c2ccc(O)cc2)C[C@@H](O)[C@]2(O)C=CO[C@@H](O[C@@H]3O[C@H](CO)[C@@H](O)[C@H](O)[C@H]3O)C12 (stereo not given in full) | inactive | inactive
48 | C[C@@H]1O[C@@H](O[C@H]2[C@H](O)[C@@H](O[C@@H]3O[C@H](CO)[C@H](O)[C@H](O)[C@H]3O)[C@H](O[C@H]3CC[C@@]4(C)C(CC[C@]5(C)C4CC=C4[C@@H]6CC(C)(C)CC[C@]6(C(=O)O[C@@H]6O[C@H](CO)[C@@H](O)[C@H](O)[C@H]6O)CC[C@]45C)C3(C)C)O[C@@H]2C(=O)O)[C@H](O)[C@H](O)[C@H]1O (stereo not given in full) | inactive | inactive
49 | CC(=O)O[C@@H]1[C@@H](O)[C@H](C)O[C@@H](O[C@H]2[C@@H]3C=CO[C@@H](O[C@@H]4O[C@H](CO)[C@@H](O)[C@H](O)[C@H]4OC(C)=O)[C@@H]3[C@@]3(CO)O[C@@H]23)[C@@H]1OC(=O)/C=C/c1ccc(O)cc1 | inactive | inactive
50 | Cc1[nH]c2ccccc2c1CC(=O)N[C@@H](Cc1ccccc1)C(=O)N(C)c1ccccc1 | inactive | inactive
51 | C/C=C1/[C@H](O[C@@H]2O[C@H](CO)[C@@H](O)[C@H](O)[C@H]2O)OC=C(C(=O)OC)[C@H]1CC(=O)OCCc1ccc(O)c(O)c1 | inactive | inactive
52 | CC1(C)CCCC2(C)c3c4c(c(=O)oc(=O)c3=CCC12)=CCC1C(C)(C)CCCC41C (stereo not given) | inactive | inactive
53 | C=C[C@]1(C)C[C@@H](OC(=O)CSC2C[C@H]3CC[C@@H](C2)N3C)[C@]2(C)[C@H](C)CC[C@]3(CCC(=O)[C@H]32)[C@@H](C)[C@@H]1O (stereo not given in full) | inactive | inactive
54 | CCCCOc1nc(N)c2c(n1)N(Cc1cccc(CN3CCCC3)c1)CC(=O)N2 | inactive | inactive
55 | c1ccc2c(Nc3nnc(-c4ccncc4)s3)cccc2c1 | inactive | inactive
56 | Cc1nc(-c2cccnc2)sc1C(=O)Nc1ccccc1-c1cn2c(CN3CCOCC3)csc2n1 | inactive | inactive
57 | C[C@@H]1O[C@@H](OC(=O)Cc2ccccc2)[C@H](O)[C@H](O)[C@H]1O | inactive | inactive
58 | CC(C)c1c(NC(=O)Nc2ccc(Cl)cc2)c(=O)n(-c2ccccc2)n1C | inactive | inactive
59 | CC(=O)NC1CC(=O)C23C(=O)NC(Cc4c[nH]c5ccccc45)C2C(C)=C(C)C(O)C3/C=C/CC(C)/C=C(/C)C(O)C1O (stereo not given) | inactive | inactive
60 | CN1CCCC1Cc1c[nH]c2ccc(CCS(=O)(=O)c3ccccc3)cc12 (stereo not given) | inactive | inactive
